Test results from the antibiotic and cytotoxicity screens of Wong et al. (2023).
About 3,300 (8.5%) of roughly 39,000 compounds were called active. Many of the other results were omitted from the sample, so actives are more common in it than they were.

Tested on: HepG2
Assay: cytotoxicity call (relative viability < 0.9)
Conditions: 10 µM

Structure (SMILES)	cytotoxicity call
C[C@H]1CC=CC[C@@H](c2ccc3c(c2)OCO3)NC(=O)[C@H](Cc2ccccc2)N(C)C(=O)c2ccccc2O1	inactive
C[C@H]1CCCCO[C@H](CN(C)Cc2ccccc2)[C@@H](C)CN([C@@H](C)CO)C(=O)c2cc(NC(=O)Nc3ccc(C(F)(F)F)cc3)ccc2O1	active
C[C@H](CO)N1C[C@H](C)[C@@H](CN(C)S(C)(=O)=O)Oc2c(NC(=O)NC3CCCCC3)cccc2C1=O	inactive
C[C@H](CO)N1C[C@H](C)[C@H](CN(C)S(=O)(=O)c2ccc(Cl)cc2)Oc2c(NC(=O)c3ccc(-c4nccs4)cc3)cccc2C1=O	active
COc1ccc(S(=O)(=O)Nc2ccc3c(c2)C(=O)N([C@@H](C)CO)C[C@@H](C)[C@H](CN(C)S(=O)(=O)c2cn(C)cn2)OCCCC[C@@H](C)O3)cc1	inactive
CCNC(=O)[C@@H]1[C@@H](CO)[C@@H]2Cn3c(ccc(C4=CCCC4)c3=O)[C@H]1N2S(=O)(=O)c1cn(C)cn1	inactive
COC(=O)[C@@H](C)N(C#N)c1nc(C)cc(C)n1	inactive
O=C(C[C@H]1CC[C@@H](NS(=O)(=O)c2ccc(F)cc2)[C@@H](CO)O1)NCc1ccc(Cl)c(Cl)c1	inactive
COc1ccc([Si](C)(C)[C@@H]2[C@@H](CC(=O)N3Cc4ccccc4C[C@H]3CO)O[C@]3(C(=O)N(Cc4ccc(I)cc4)c4ccccc43)[C@H]2C)cc1	inactive
C[C@@H]1CN([C@@H](C)CO)C(=O)c2cccc(NS(C)(=O)=O)c2O[C@H]1CN(C)S(=O)(=O)c1cn(C)cn1	inactive
C[C@@H]1CN([C@@H](C)CO)C(=O)c2cc(NS(=O)(=O)c3ccccc3)ccc2O[C@@H]1CN(C)Cc1ccc(Oc2ccccc2)cc1	active
CC(C)NC(=O)N(C)C[C@H]1Oc2ccc(NC(=O)C3CCCCC3)cc2CC(=O)N([C@H](C)CO)C[C@H]1C	inactive
O=C(CCc1cn(CC(=O)N2CCC3(CC2)C(=O)NCN3c2ccccc2)nn1)NO	active
CCCN(C)C[C@@H]1Oc2cc(C#Cc3cccc(OC)c3)ccc2S(=O)(=O)N([C@H](C)CO)C[C@@H]1C	inactive
C[C@H](CO)N1C[C@H](C)[C@@H](CN(C)S(=O)(=O)c2cccs2)Oc2ccc(NC(=O)C3CC3)cc2CC1=O	inactive
CCCCCCCCCCCCCCCCCCCC(=O)N[C@H]1CC[C@@]2(C)[C@@H](C1)C[C@@H](O)[C@@H]1[C@@H]2C[C@H](O)[C@]2(C)[C@@H]([C@H](C)CCC(=O)O)CC[C@@H]12	inactive
C[C@H](CO)N1C[C@H](C)[C@@H](CN(C)Cc2ccc(C(=O)O)cc2)Oc2c(NC(=O)C3CCOCC3)cccc2C1=O	inactive
Cc1cccc(Nc2ccccc2C(=O)O)c1C	inactive
COc1ccc(S(=O)(=O)Nc2ccc3c(c2)C(=O)N([C@H](C)CO)C[C@H](C)[C@@H](CN(C)C(=O)Nc2cccc4ccccc24)OCCCC[C@H](C)O3)cc1	active
C[C@H]1CN([C@@H](C)CO)S(=O)(=O)c2ccc(C#CCC3CCCC3)cc2O[C@H]1CN(C)C(=O)c1cnccn1	inactive

Structure (SMILES)	cytotoxicity call
COCCc1ccc(OCC(O)CNC(C)C)cc1.O=C(O)C(O)C(O)C(=O)O (stereo not given)	inactive
COc1cccc(-c2ccc3n(c2=O)C[C@H]2[C@H](CO)[C@@H](C(=O)NCC4CC4)[C@@H]3N2S(C)(=O)=O)c1	inactive
C[C@@H]1CN([C@H](C)CO)C(=O)c2cccc(NC(=O)c3ccc(-c4nccs4)cc3)c2O[C@H]1CN(C)CC1CCCCC1	active
C[C@@H]1CCCCO[C@@H](CN(C)CC2CCCCC2)[C@@H](C)CN([C@@H](C)CO)C(=O)c2cc(NC(=O)Nc3ccc(F)cc3)ccc2O1	inactive
Cc1ccc(S(=O)(=O)Nc2ccc3c(c2)C(=O)N([C@H](C)CO)C[C@H](C)[C@@H](CN(C)CC2CCCCC2)OCCCC[C@@H](C)O3)cc1	inactive
C[C@H]1CN([C@@H](C)CO)C(=O)c2c(c3ccccc3n2C)-c2ccccc2CO[C@@H]1CN(C)Cc1cccc(O)c1	inactive
COc1ccc(S(=O)(=O)Nc2ccc3c(c2)C(=O)N([C@H](C)CO)C[C@@H](C)[C@H](CN(C)Cc2ccccc2)OCCCC[C@@H](C)O3)cc1	inactive
CCCNC(=O)N1C[C@]2(CN(C2)S(=O)(=O)c2cccc(c2)OC)c2c(n(c3cc(ccc23)OC)C)[C@@H]1CO	inactive
C[C@@H]1CCCCO[C@@H](CN(C)C(=O)Nc2ccc3c(c2)OCO3)[C@@H](C)CN([C@H](C)CO)C(=O)c2cc(NC(=O)Nc3ccccc3)ccc2O1	inactive
C[C@@H]1CN([C@H](C)CO)S(=O)(=O)c2ccc(C3=CCCCC3)cc2O[C@@H]1CN(C)C(=O)C1CCOCC1	inactive
C[C@H]1CN([C@@H](C)CO)C(=O)c2cccc(NC(=O)Nc3ccc(F)cc3)c2O[C@H]1CN(C)Cc1ccc(-c2ccccc2)cc1	inactive
C[C@H]1CN([C@@H](C)CO)C(=O)c2cccc(NC(=O)Nc3ccc(C(F)(F)F)cc3)c2O[C@H]1CN(C)S(C)(=O)=O	inactive
C[C@@H]1CN([C@@H](C)CO)C(=O)c2cccc(NC(=O)Nc3ccc(F)cc3)c2O[C@H]1CN(C)C(=O)Nc1ccc(C(F)(F)F)cc1	inactive
C[C@@H]1CN([C@H](C)CO)C(=O)c2cc(NC(=O)Cc3cn(C)c4ccccc34)ccc2O[C@@H]1CN(C)Cc1ccc(Cl)c(Cl)c1	active
CC(C)c1cccc(NC(=O)C[C@H]2CC[C@H]3[C@@H](COc4ccc(NC(=O)c5ccc(C#N)cc5)cc4C(=O)N3C)O2)c1	inactive
C[C@H]1CCCCO[C@@H](CN(C)C(=O)c2ccccc2)[C@@H](C)CN([C@@H](C)CO)C(=O)c2cc(NC(=O)NC3CCCCC3)ccc2O1	inactive
C[C@H]1CN([C@@H](C)CO)C(=O)Cc2cc(NC(=O)CCC(F)(F)F)ccc2O[C@@H]1CN(C)Cc1ccc(Oc2ccccc2)cc1	inactive
Cc1ccc(S(=O)(=O)N[C@@H](Cc2ccccc2)C(=O)NCCCn2cc(-c3cccc(/C=C/C(=O)NO)c3)nn2)cc1	active
C[C@H]1CN([C@@H](C)CO)C(=O)c2cccc(NC(=O)c3ccc(-c4nccs4)cc3)c2O[C@H]1CN(C)Cc1ccc(C(F)(F)F)cc1	inactive
COc1ccc(S(=O)(=O)Nc2ccc3c(c2)C(=O)N([C@@H](C)CO)C[C@@H](C)[C@@H](CN(C)S(=O)(=O)c2ccccc2)O3)cc1	inactive

Structure (SMILES)	cytotoxicity call
C[C@H]1CN([C@@H](C)CO)C(=O)Cc2cc(NC(=O)Nc3cccc4ccccc34)ccc2O[C@@H]1CN(C)CC1CCCCC1	active
CC(C)NC(=O)N(C)C[C@H]1Oc2c(NC(=O)Nc3ccc4c(c3)OCO4)cccc2C(=O)N([C@H](C)CO)C[C@H]1C	inactive
N[C@H]1CCC[C@@H]1Cc1ccc(F)cc1	inactive
C[C@@H]1CN([C@H](C)CO)C(=O)Cc2cc(NC(=O)Cc3ccccc3)ccc2O[C@H]1CN(C)Cc1ccc(Oc2ccccc2)cc1	inactive
C[C@H]1CN([C@@H](C)CO)C(=O)Cc2cc(NC(=O)Nc3ccc(F)cc3)ccc2O[C@H]1CN(C)Cc1ccc(C(=O)Nc2ccccc2N)cc1	active
C[C@H](CO)N1C[C@H](C)[C@H](CN(C)C(=O)Nc2cccc3ccccc23)Oc2c(NC(=O)Nc3ccc(C(F)(F)F)cc3)cccc2C1=O	active
CC(C)NC(=O)Nc1ccc2c(c1)CC(=O)N([C@@H](C)CO)C[C@H](C)[C@@H](CN(C)Cc1ccc3c(c1)OCO3)O2	inactive
CC1(C)OC(=O)C2(C(=O)O1)[C@@H](c1ccc(-c3cccc(Br)c3)cc1)CC(=O)C[C@H]2c1ccccc1	inactive
COc1ccc(S(=O)(=O)Nc2cccc3c2O[C@@H](CN(C)S(=O)(=O)c2cccs2)[C@@H](C)CN([C@H](C)CO)C3=O)cc1	inactive
C[C@H]1CN([C@@H](C)CO)C(=O)c2cc(NC(=O)Nc3ccc(F)cc3)ccc2O[C@@H]1CN(C)Cc1ccc(Oc2ccccc2)cc1	active
CC(C)CC#Cc1ccc2c(c1)O[C@H](CN(C)S(=O)(=O)c1ccc(F)cc1)[C@@H](C)CN([C@@H](C)CO)S2(=O)=O	inactive
Cc1c(C(=O)Nc2ccc(Oc3ccnc4cc(OCC(C)(C)O)ccc34)c(F)c2)c(=O)n(-c2ccccc2)n1C	inactive
CCCCNc1ccc(C(=O)OCCOCCOCCOCCOCCOCCOCCOCCOCCOC)cc1	inactive
C[C@@H]1CN([C@H](C)CO)C(=O)c2cc(NS(=O)(=O)c3cccs3)ccc2O[C@@H]1CN(C)C(=O)Nc1cccc2ccccc12	inactive
O=C(C[C@@H]1CC[C@@H]2[C@H](COC[C@@H](O)CN2C(=O)C2CC2)O1)NCc1ccncc1	inactive
O=C(C[C@H]1C[C@H]2c3cc(NS(=O)(=O)c4ccc(F)cc4)ccc3O[C@H]2[C@H](CO)O1)NC1CCCCC1	inactive
Cc1noc(C)c1S(=O)(=O)Nc1ccc2c(c1)C(=O)N([C@H](C)CO)C[C@@H](C)[C@@H](CN(C)Cc1ccc3c(c1)OCO3)O2	inactive
C[C@@H]1CN([C@H](C)CO)C(=O)c2cc(NC(=O)c3ccncc3)ccc2O[C@H]1CN(C)Cc1ccc(C(=O)O)cc1	inactive
C[C@@H]1CN([C@@H](C)CO)C(=O)c2cccc(NC(=O)c3ccc(-c4nccs4)cc3)c2O[C@@H]1CN(C)Cc1ccc(C(=O)Nc2ccccc2N)cc1	active
COc1ccc(-c2coc3cc(O)ccc3c2=O)cc1	inactive
